Assay results reported in PubChem BioAssay AID504832 (National Center for Advancing Translational Sciences (NCATS), 2011).
In all, about 310,000 compounds went through this assay and about 18,000 (5.8%) were called active. Where a call stands in place of a potency, no number is given. Inconclusive results (about 22%) are left out. The call rests on the fitted dose curve; in most records, active means well fitted inhibition curve with a large enough effect; inconclusive means small, poorly fitted or top-dose-only effect, or another doubt; inactive means no such curve, though single readings can be large or run the other way. The full list was thinned out, with actives kept by preference.

Test: Primary qHTS for delayed death inhibitors of the malarial parasite plastid, 48 hour incubation
Details: P. falciparum luciferase growth in erythrocytes; series mostly up to 28.7 µM
Description: The goal of this screen is to discover new antimalarial compounds that act by inhibiting the development of the apicoplast in the malarial parasite Plasmodium falciparum. The biochemical processes that make this organelle essential for erythrocytic stage parasites are not well understood. However, antibiotics such as azithromycin and tetracycline, which target the apicoplast translational machinery, have a potent antimalarial effect.
We have developed a cell-based assay that measures parasite growth based on the expression of an integrated copy of a firefly luciferase reporter. To detect small molecules that cause this "delayed death" phenotype, erythrocytes infected with the luciferase-expressing parasites were incubated with compounds for either one or two generations, corresponding to 48 and 96 hours, respectively. Compounds that inhibit parasite growth in the second generation, but not the first, should be enriched in antimalarials that target the apicoplast. Growth inhibition is detected by a decrease in luciferase activity.
Assay Provider: David Fidock and Eric Ekland, Columbia University
Keywords: NIH Roadmap, MLPCN, MLI, MLSMR, qHTS, NCGC, qHTS, malaria, luciferase, viability
Four microliters of culture medium (RPMI 1640 with 0.5% w/v Albumax (GIBCO), 24 mM sodium bicarbonate and 10 ug/mL gentamycin) were dispensed by a Multi-drop Combi into white solid 1536-well plates (Grenier) and 23 nL compound was added by a pin tool. Four microliters of infected erythrocytes (2% hematocrit, 0.1% parasitemia final concentration) in culture medium were dispensed and the plates incubated for 48 hours at 37 C in 5% CO2. Two microliters of luciferase detection reagent was added and luminescence was detected by a ViewLux (PerkinElmer) reader.
Potency means the concentration at half of the fitted maximal effect.

Row | Compound | Potency | activity change, negative = inhibition
1 | CCCn1c(SCC(=O)N2CCc3ccccc32)nnc1-c1ccncc1 | inactive | 
2 | CCOc1ccc(C(C)NC(=O)CN2C(=O)NC3(CCCCC3)C2=O)cc1OCC (stereo unspecified) | inactive | 
3 | N#CC(C#N)=CN=c1ccn(Cc2ccc(Cl)cc2Cl)cc1 | 2.94 µM (active) | 
4 | CCOc1ccc(S(=O)(=O)Nc2ccc(C(=O)NCCCN3CCCC3=O)cc2)cc1 | inactive | 
5 | O=C(NC(=S)Nc1ccc(Cl)c(C(=O)O)c1)c1cncc(Br)c1 | inactive | 
6 | CCOc1ccc(NS(=O)(=O)c2ccc(C(=O)NCC(c3ccccc3OC)N3CCCC3)cc2)cc1 (stereo unspecified) | 10.4 µM (active) | 
7 | CN(CC(=O)NCc1cccnc1)S(=O)(=O)c1cc(Cl)ccc1Cl | inactive | 
8 | CN1CCc2c(sc3c2c(NCc2ccco2)nc2nnnn23)C1 | inactive | 
9 | O=c1ccc(S(=O)(=O)N2CCCC2)cn1Cc1nc(-c2ccccc2)no1 | inactive | 
10 | COc1ccc(C(=O)Nc2ccnn2C2CCN(Cc3ccncc3)CC2)cc1 | inactive | 
11 | Cc1ccccc1Nc1nnc(SCC(=O)c2cc3ccccc3o2)s1 | inactive | 
12 | O=C(CCNS(=O)(=O)c1ccccc1)Nc1ccc(Cl)cc1C(=O)c1ccccc1 | 11.7 µM (active) | 
13 | CCN1CCN(c2ccc([N+](=O)[O-])cc2C(=O)c2ccc(Cl)cc2)CC1 | inactive | 
14 | COc1cc(C(C(=O)NC2CCCC2)N(Cc2ccccc2)C(=O)c2snc(C(N)=O)c2N)ccc1O (stereo unspecified) | inactive | 
15 | COC(=O)CN(C(=S)Nc1ccc(Cl)cc1)C1CC(=O)N(c2ccc(OC)cc2)C1=O (stereo unspecified) | inactive | 
16 | CS(=O)(=O)N(CC(=O)N1CCOCC1)c1cccc(Cl)c1Cl | inactive | 
17 | CCOC(=O)N1CCN(S(=O)(=O)c2ccc(OC)cc2)CC1 | inactive | 
18 | Cc1ccc(COC(=O)CN2C(=O)NC3(CCCC3)C2=O)cc1 | inactive | 
19 | O=C(NCCSCc1ccccc1)c1ccc(Cl)c(S(=O)(=O)N2CCOCC2)c1 | 10.4 µM (active) | 
20 | COc1ccc(S(=O)(=O)N2CCCCC2)cc1Br | inactive | 
21 | S=C(NCCc1ccccc1)Nc1ccccc1 | inactive | 
22 | CCC(=O)N1CCCc2ccccc21 | inactive | 

Row | Compound | Potency | activity change, negative = inhibition
23 | CCOc1ccc(C(C)=O)cc1COC(=O)CN1C(=O)NC2(CCCC2)C1=O | 13.1 µM (active) | 
24 | O=C(CN1CCCCCC1)Nc1ccc(Br)cc1[N+](=O)[O-] | inactive | 
25 | Cc1ccc(NC(=O)c2nc[nH]c2C(=O)N[C@@H](CCCCNC(=O)OC(C)(C)C)C(=O)OC(C)(C)C)cc1 | 13.1 µM (active) | 
26 | CC(OC(=O)CN1C(=O)c2ccccc2C1=O)C(=O)c1ccccc1 (stereo unspecified) | inactive | 
27 | Cc1ccccc1N1CCN(C2CCCN(C(=O)c3ocnc3C)C2)CC1 (stereo unspecified) | inactive | 
28 | CCOc1ccc(NC(=O)C2CCCN(C(=O)Nc3ccccc3)C2)cc1 (stereo unspecified) | inactive | 
29 | O=C(OCc1ccc([N+](=O)[O-])cc1)C1CC(=O)N(Cc2ccccc2Cl)C1 (stereo unspecified) | inactive | 
30 | COc1ccc(CN(C)C(=O)Cc2c[nH]c3ccccc23)c(OC)c1OC |  | 13.9% [at 0.00184 µM] (inactive)
31 | COC(=O)C1=C(c2cccc(OCc3ccccc3)c2)C[C@@H]2CC[C@H]1N2C(=O)NCc1ccc(Br)cc1 | 11.7 µM (active) | 
32 | Cc1ccc(S(=O)(=O)NCC(=O)Nc2ccc3c(c2)OCCO3)cc1 | inactive | 
33 | CCOC(=O)c1cc(NC(=O)c2cccnc2)cc(C(=O)OCC)c1 | 2.94 µM (active) | 
34 | CC(=O)c1ccc(NC(=O)Cn2c(=O)oc3ccccc32)cc1 | inactive | 
35 | CN(CC(=O)Nc1ccc(Cl)cc1)CC(=O)Nc1cccc2ccccc12 | inactive | 
36 | Cc1ccc(N=C2SCCCN2C(=O)c2cccc(N3C(=O)CCC3=O)c2)cc1Cl | inactive | 
37 | CN(C)CCSc1nc(N)c2c3c(sc2n1)COC(C)(C)C3 | inactive | 
38 | O=C(Cc1ccccc1Cl)N1CCOCC1 | inactive | 
39 | C=CCNC(=O)c1csc(-c2ccccc2)n1 | inactive | 
40 | CC(Nc1nc(N2CCCC2)nc2ccccc12)c1ccccc1 (stereo unspecified) | 3.7 µM (active) | 
41 | COc1ccc(N2CCN(C(=O)c3ccccc3NC(=O)C3=C(C)OCCS3)CC2)cc1 | inactive | 
42 | COc1ccc(C[C@H](C(=O)O)N2C(=O)c3ccc(C(=O)O)cc3C2=O)cc1 | inactive | 
43 | C#CCOCCOCCOCCNc1nc(N2CCN(C(=O)CCCCCCCCCCNC(=O)Cn3cc(CCCCCN)nn3)CC2)nc(N2CCN(C(=O)CCCCCCCCCCNC(=O)[C@H](CO)n3cc(CCCSC)nn3)CC2)n1 | 2.94 µM (active) | 
44 | COc1cc(C2C(C(=O)c3ccc(C)o3)=C(O)C(=O)N2CCc2ccccc2)ccc1O (stereo unspecified) | inactive | 

Row | Compound | Potency | activity change, negative = inhibition
45 | COc1ccc(-c2nnc(SCC(=O)Nc3cccnc3Cl)n2C)cc1 | inactive | 
46 | COc1cc(OC)cc(C(=O)NCCCn2ccnc2)c1 | inactive | 
47 | COc1ccc(NC(=O)C(=O)NCC(c2ccco2)N2CCc3ccccc3C2)cc1 (stereo unspecified) | 13.1 µM (active) | 
48 | Cc1ccc(Nc2nnc(SCC(=O)c3cc4ccccc4o3)s2)cc1C | inactive | 
49 | COc1cccc(NC(=O)COC(=O)/C=C/c2ccco2)c1 | inactive | 
50 | COc1ccc(C=C(C#N)C#N)c(CSc2ccccn2)c1 | inactive | 
51 | COc1cc(/C=C/C(=O)N2c3ccccc3Sc3ccc(C(F)(F)F)cc32)cc(OC)c1OC | inactive | 
52 | CN(Cc1ccccc1)C(=O)C(=O)c1cn(CC(=O)N2CCCC2)c2ccccc12 | inactive | 
53 | CCC(c1nnnn1C1CCCC1)N(Cc1cccs1)Cc1cc2cccc(C)c2[nH]c1=O (stereo unspecified) | 10.4 µM (active) | 
54 | Cc1ccccc1OCC(=O)Nc1ccc2c(c1)ncn2C | inactive | 
55 | Cc1cccc(C)c1NC(=O)N1CC(C)OC(C)C1 (stereo unspecified) | inactive | 
56 | CC(C)CCNC(=O)C1CCCN(S(=O)(=O)c2ccc(F)cc2)C1 (stereo unspecified) | inactive | 
57 | CC(=O)Nc1ccc(Nc2ncnc3c2nnn3Cc2ccccc2Cl)cc1 | inactive | 
58 | CCc1ccc(-c2nn(-c3ccccc3C)cc2C(=O)N2CCN(C3CCS(=O)(=O)C3)CC2)cc1 (stereo unspecified) | inactive | 
59 | COc1cccc(NC(=O)C2c3cc(OC)c(OC)cc3C(=O)N(C)C2c2cccnc2)c1 (stereo unspecified) | 8.28 µM (active) | 
60 | OCC[C@H]1C[C@@H](O)[C@H](O)[C@@]2(OCCc3ccccc32)O1 | inactive | 
61 | O=C(NCCC1CCCCN1S(=O)(=O)c1ccccc1)C(=O)NCC1CCCO1 (stereo unspecified) | inactive | 
62 | O=C(COc1ccc(Cl)cc1Cl)N/N=C/c1ccccn1 | inactive | 
63 | COc1cc(OC)c2ccc(=O)oc2c1C(CCN1CCN(c2ccccc2)CC1)c1ccc2c(c1)OCO2 (stereo unspecified) | 11.7 µM (active) | 
64 | COc1ccc(CCNC(=O)COC(=O)C2CC2C)cc1 (stereo unspecified) | inactive | 
65 | O=C(NCc1cccc(Cl)c1)C1CCC(=O)N(C2CC2)C1 (stereo unspecified) | inactive | 
66 | COc1ccc(S(=O)(=O)NCc2ccc(C(=O)N(C)Cc3ccco3)cc2)cc1 | inactive | 
